# Results published in PubChem BioAssay (EPA / NIEHS).
# The source made the active and inactive calls. The calls were made as follows: active = hit-call score of the fitted dose curve at least 0.9, where 1 is the maximum; inactive = score below 0.9.
# Target: Hepatocyte nuclear factor 3-beta (Homo sapiens) (UniProt Q9Y261)
# Assay: ATG_FoxA2_CIS: Attagene CIS-FACTORIAL HepG2 Assay for human Forkhead box A2 (FOXA2) (AID 2282942)
# Settings: HepG2 cis-reporter transcription factor activity, 24 h; actives raise or lower the signal
# Method: ATG_CIS is a cell-based, multiplexed-readout assay that uses HepG2, a human liver cell line, with measurements taken at 24 hours after chemical dosing in a 24-well plate.ATG_FoxA2_CIS is one of 52 assay component(s) measured or calculated from the ATG_CIS assay. It is designed to make measurements of mRNA induction, a form of inducible reporter, as detected with fluorescence intensity signals by Reverse transcription polymerase chain reaction (RT-PCR) and Capillary electrophoresis technology.Data from the assay component ATG_FoxA2_CIS was analyzed into 1 assay endpoint. This assay endpoint, ATG_FoxA2_CIS, was analyzed with bidirectional fitting relative to DMSO as the negative control and baseline of activity. Using a type of inducible reporter, measures of mRNA for gain or loss-of-signal activity can be used to understand the reporter gene at the transcription factor-level as they relate to the gene FOXA2. Furthermore, this assay endpoint can be referred to as a primary readout, because this assay has produced multiple assay endpoints where this one serves a reporter gene function. To generalize the intended target to other relatable targets, this assay endpoint is annotated to the dna binding intended target family, where the subfamily is forkhead box protein.
# Human liver HepG2 cells are transiently transfected with multiple reporter transcription units (MRTUs) in 6-well plates using FuGene 6 reagent (Roche; 3 ml FuGene/1 mg DNA). The MRTU constructs are regulated by a cis-regulating element (promoter). […] A major difference between the CIS and TRANS system is that in CIS activities of endogenous TFs are measured, whereas the TRANS assay evaluates changes in activities of exogenous, chimeric NR-Gal4 proteins. […] At the end of 24 hour incubation, total RNA was isolated using TriZol reagent (Invitrogen). The isolated RNA is then reverse-transcribed using oligo(dT) primer and Mo-MLV reverse transcriptase (Invitrogen) with DNAse I (Ambion) treatment for 30 min. The one-tenth of the produced cDNA was amplified by PCR using Taq DNA polymerase (Invitrogen) and two reporter sequence-specific primers. The PCR products were fluorescently labeled by primer extension with 6-arboxyfluorescein (6-FAM) 5'-labeled reporter sequence-specific primer (2 min at 95 C, 20 s at 68 C and 10 min at 72 C) and these products were digested with 5U of HpaI (New England Biolabs) for 2h at 37 C. The fragments were purified using Qiaquick PCR columns (Qiagen), analyzed on an ABI 3130xL genetic analyzer (Applied Biosystems) with peak positions identified by using a set of X-rhodamine (ROX)-labeled MapMarker1000 molecular weight standards (BioVentures). The raw capillary electrophoresis data was processed using Attagraph software (Attagene).
# Sequence of Hepatocyte nuclear factor 3-beta (Homo sapiens) (Q9Y261 whole entry, looked up): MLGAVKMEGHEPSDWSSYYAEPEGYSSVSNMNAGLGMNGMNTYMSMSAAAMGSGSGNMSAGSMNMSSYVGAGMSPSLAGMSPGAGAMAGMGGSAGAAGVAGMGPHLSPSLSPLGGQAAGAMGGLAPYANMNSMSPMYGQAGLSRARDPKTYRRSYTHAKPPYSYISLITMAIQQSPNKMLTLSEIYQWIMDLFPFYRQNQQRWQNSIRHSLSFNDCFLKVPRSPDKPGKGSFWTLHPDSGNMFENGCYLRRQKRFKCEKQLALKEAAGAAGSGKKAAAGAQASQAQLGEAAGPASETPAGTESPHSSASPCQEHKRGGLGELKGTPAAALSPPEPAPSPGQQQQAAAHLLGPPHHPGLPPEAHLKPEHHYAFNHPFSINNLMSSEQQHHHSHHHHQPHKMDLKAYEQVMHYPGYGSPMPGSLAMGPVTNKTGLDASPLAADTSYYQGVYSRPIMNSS
row,SMILES,outcome
1,CCOc1ccc(N)c([N+](=O)[O-])c1,inactive
2,Cc1cc(=O)n(-c2ccccc2)n1C,inactive
3,C=C(C)C(=O)OCC(C)C,inactive
4,COC(=O)c1cc(Cl)ccc1[N+](=O)[O-],inactive
5,Cc1cccc(N(C)C(=S)Oc2ccc3ccccc3c2)c1,inactive
6,FC(F)=C(F)OC(F)(F)C(F)(F)C(F)(F)F,inactive
7,CCOC(=O)CC(C(C)=O)C(C)=O,inactive
8,CCCCCCCCCCCSCC(=O)O,inactive
9,CCO[Si](C)(OCC)OCC,inactive
10,O=CC1CC1,inactive
11,Cc1ccc(N/N=c2\c(=O)cc/c(=N/Nc3ccc(S(=O)(=O)O)cc3)c2=O)c(C)c1,inactive
12,CC(=O)c1ccc[nH]1,inactive
13,CC(=O)OC1C2(C)CCC(C2)C1(C)C (stereo not given),inactive
14,CCOC(=O)Cc1cccc2ccccc12,inactive
15,CCCCCCCCC(=O)OCC,inactive
16,Cc1ccc(OC(=O)CC(C)C)cc1,inactive
17,O=S(=O)(Oc1ccc(Cl)cc1Cl)c1ccccc1,inactive
18,COC(=O)c1ccccc1OC,inactive
19,COC=O,inactive
20,CC1=NN(c2cc(S(=O)(=O)O)ccc2Cl)C(=O)C1N=Nc1ccccc1 (stereo not given),inactive

row,SMILES,outcome
1,Cc1cc(C)c(C(=O)O)c(C)c1,inactive
2,O=c1[nH]c(=O)c2[nH]c(=O)[nH]c2[nH]1,inactive
3,CCN(Cc1cccc(S(=O)(=O)O)c1)c1ccc(C(=C2C=CC(=[N+](CC)Cc3cccc(S(=O)(=O)[O-])c3)C=C2)c2ccccc2)cc1,inactive
4,Cc1cc(C)c(C)cc1C,inactive
5,CCCc1ccc(OC)cc1,inactive
6,COC(F)(F)C(F)(C(F)(F)F)C(F)(F)F,inactive
7,COC(=O)c1c(C)cc(O)c(C)c1O,inactive
8,CC(C)COC(=O)C=Cc1ccccc1,inactive
9,C=COCCCC,inactive
10,CCOC(F)(F)C(F)(F)C(F)(F)C(F)(F)F,inactive
11,CCCCCCCCc1ccc(Nc2ccc(CCCCCCCC)cc2)cc1,inactive
12,SCCc1cnccn1,inactive
13,CCCCC(CC)CCC(CC(C)C)OS(=O)(=O)O (stereo not given),inactive
14,COc1ccc(NC(C)=O)cc1N,inactive
15,[Cl][In]([Cl])[Cl],inactive
16,CN(C)CCCN(C)C,inactive
17,C=CC(=O)OCCC(=O)O,inactive
18,COc1cc(C)ccc1C(C)C,inactive
19,OCCc1ccncc1,inactive
20,CC1OC1C1CCC2(C)OC2C1 (stereo not given),inactive
